PubChem BioAssay
Active and inactive are the calls of the source. Unless noted, how the calls were made is not given here.

Assays:
[1] = compounds binding Alexa647 anti-His antibody – biochemical, small-molecule microarray, 635 nm fluorescence, artefact control for SMM control protein annotation, primary screen (AID 1128); conditions: higher = more signal;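 further: score merges feature fluorescence with signal-to-noise for each printed compound spot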
[2] = tested on: Human papillomavirus type 1a E7 protein (residues 1-88); test: HPV1a E7 small-molecule binders, primary screen, biochemical, small-molecule microarray, residues 1-88, 635 nm (AID 1129); conditions: small-molecule microarray binding, fluorescence 635 nm; higher = more signal
[3] = biological target: Focal adhesion kinase 1 (Homo sapiens) (UniProt Q05397); test: PTK2 protein binding on printed compound slides – biochemical, small-molecule microarray, 635/667 nm fluorescence, BSA, DTT, primary screen (AID 1130); conditions: 635 nm fluorescence, higher = more signal;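 further: composite of spot emission at 667 nm and signal to noise over triplicate slides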
Focal adhesion kinase 1 (Homo sapiens), sequence (Q05397 whole entry, looked up): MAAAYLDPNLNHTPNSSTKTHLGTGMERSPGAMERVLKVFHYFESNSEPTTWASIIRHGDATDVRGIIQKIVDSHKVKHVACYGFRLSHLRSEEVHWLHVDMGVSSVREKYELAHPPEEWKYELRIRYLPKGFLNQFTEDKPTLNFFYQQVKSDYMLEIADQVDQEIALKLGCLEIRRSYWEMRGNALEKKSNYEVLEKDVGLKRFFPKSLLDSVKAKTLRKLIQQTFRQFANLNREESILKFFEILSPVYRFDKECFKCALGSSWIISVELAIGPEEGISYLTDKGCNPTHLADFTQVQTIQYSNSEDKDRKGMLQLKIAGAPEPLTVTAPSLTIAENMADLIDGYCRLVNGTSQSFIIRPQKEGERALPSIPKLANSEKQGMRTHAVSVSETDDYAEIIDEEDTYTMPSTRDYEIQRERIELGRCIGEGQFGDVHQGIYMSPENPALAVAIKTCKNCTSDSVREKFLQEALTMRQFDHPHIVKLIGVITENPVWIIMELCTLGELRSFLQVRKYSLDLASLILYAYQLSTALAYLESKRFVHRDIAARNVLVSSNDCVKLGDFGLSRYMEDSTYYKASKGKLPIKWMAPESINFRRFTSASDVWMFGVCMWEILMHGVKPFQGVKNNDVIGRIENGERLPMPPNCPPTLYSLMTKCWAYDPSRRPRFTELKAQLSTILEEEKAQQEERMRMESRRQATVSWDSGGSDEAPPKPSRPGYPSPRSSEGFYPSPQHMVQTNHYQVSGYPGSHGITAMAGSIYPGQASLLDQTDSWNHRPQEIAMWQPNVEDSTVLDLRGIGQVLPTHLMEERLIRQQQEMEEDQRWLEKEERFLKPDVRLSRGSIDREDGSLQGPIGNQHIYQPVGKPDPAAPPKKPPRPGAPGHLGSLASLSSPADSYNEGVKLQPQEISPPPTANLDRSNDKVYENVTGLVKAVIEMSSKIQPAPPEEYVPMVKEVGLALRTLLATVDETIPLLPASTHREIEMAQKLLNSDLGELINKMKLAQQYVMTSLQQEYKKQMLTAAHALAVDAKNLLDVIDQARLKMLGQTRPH

[4] = tested on: Fibrinogen (Alexa647-labelled); test: Alexa647-fibrinogen binding to printed small molecules – biochemical, small-molecule microarray, 635/667 nm fluorescence, artefact control for SMM control-protein annotation, profiling panel (AID 1131); conditions: fibrinogen-A647 binding fluorescence, higher = more signal;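 further: z-score merges 667 nm fluorescence with per-spot signal-to-noise over triplicate slides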
[5] = biological target: Follistatin (Homo sapiens) (UniProt P19883); test: FST protein binding to printed compounds – biochemical, small-molecule microarray, 635/667 nm fluorescence, primary screen (AID 1132); conditions: 635 nm fluorescence, higher = more signal
Follistatin (Homo sapiens), sequence (P19883 whole entry, looked up): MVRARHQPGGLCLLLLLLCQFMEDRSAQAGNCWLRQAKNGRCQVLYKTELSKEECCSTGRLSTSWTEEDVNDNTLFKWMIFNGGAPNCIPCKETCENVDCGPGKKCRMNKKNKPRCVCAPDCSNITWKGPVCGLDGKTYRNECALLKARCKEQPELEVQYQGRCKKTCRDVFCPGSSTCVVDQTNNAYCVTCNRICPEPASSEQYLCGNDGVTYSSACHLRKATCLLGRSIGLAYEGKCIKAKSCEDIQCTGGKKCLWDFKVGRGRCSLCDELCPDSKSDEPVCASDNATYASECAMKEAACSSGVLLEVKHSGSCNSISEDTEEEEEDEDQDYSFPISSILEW

[6] = biological target: Fibroblast growth factor 2 (Homo sapiens) (UniProt P09038); test: basic fibroblast growth factor binding to printed compounds – biochemical, small-molecule microarray, 635/667 nm fluorescence, primary screen (AID 1133); conditions: FGF2, fluorescence 635/667, higher = more signal
Fibroblast growth factor 2 (Homo sapiens), sequence (P09038 whole entry, looked up): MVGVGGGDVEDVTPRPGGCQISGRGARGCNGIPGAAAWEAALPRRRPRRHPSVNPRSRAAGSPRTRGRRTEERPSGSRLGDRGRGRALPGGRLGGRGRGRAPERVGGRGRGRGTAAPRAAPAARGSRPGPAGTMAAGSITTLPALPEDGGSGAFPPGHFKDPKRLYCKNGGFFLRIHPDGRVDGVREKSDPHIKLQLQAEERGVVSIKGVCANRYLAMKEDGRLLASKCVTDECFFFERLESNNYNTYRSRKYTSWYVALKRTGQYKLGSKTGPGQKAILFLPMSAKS

[7] = JC-1 mitochondrial potential readout, lung cancer cells – cell-based, A549, JC-1 fluorescence, basal, 24 h, 100 nL, profiling panel (AID 1138); conditions: higher = more signal;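 further: A549 lung adenocarcinoma cells under basal conditions with no added stimulus; test concentration not given here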
Lefty1 = Lefty1 protein binding to printed compounds – biochemical, small-molecule microarray, 635/667 nm fluorescence, primary screen (AID 1139); conditions: fluorescence 635/667, higher = more signal
[8] = tested on: wheat germ agglutinin (Triticum aestivum), Alexa647-labelled; test: Alexa647-WGA lectin binding to printed small molecules – biochemical, small-molecule microarray, 635/667 nm fluorescence, artefact control for SMM control-protein annotation, profiling panel (AID 1140); conditions: WGA-A647 binding, 635 nm fluorescence, higher = more signal;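 further: score merges 667 nm feature emission with signal to noise over triplicate slides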
[9] = biological target: Luciferin 4-monooxygenase (Photinus pyralis) (UniProt P08659); test: inhibition of purified Photinus pyralis luciferase – biochemical, luminescence, purified enzyme, 2006 set, primary screen (AID 1141); conditions: purified firefly luciferase, SteadyGlo luminescence, 30 min; higher = more signal, called active from +8 up or from −8 down;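 further: cell-free assay with purified firefly luciferase at 100 ng per well in PBS; test concentration not given here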
Luciferin 4-monooxygenase (Photinus pyralis), sequence (P08659 whole entry, looked up): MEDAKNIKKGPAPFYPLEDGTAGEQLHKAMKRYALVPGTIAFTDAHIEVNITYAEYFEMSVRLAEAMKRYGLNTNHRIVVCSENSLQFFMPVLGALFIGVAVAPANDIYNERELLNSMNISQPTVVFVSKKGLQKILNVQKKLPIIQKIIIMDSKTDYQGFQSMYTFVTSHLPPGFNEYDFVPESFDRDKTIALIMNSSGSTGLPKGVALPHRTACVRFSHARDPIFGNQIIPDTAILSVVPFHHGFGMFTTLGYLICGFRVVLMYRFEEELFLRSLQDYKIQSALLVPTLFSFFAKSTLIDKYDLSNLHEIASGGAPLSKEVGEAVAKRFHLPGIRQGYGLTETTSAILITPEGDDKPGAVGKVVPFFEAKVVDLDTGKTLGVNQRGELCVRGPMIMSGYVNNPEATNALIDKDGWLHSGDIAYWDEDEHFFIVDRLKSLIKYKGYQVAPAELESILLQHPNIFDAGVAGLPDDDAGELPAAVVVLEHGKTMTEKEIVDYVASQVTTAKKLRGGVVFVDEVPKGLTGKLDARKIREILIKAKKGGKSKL

[10] = tested on: Wnt5a (protein binding on small-molecule microarray); test: small molecules binding Wnt5a protein – biophysical, small-molecule microarray, 635/667 nm fluorescence, primary screen (AID 1142); conditions: 635 nm fluorescence, higher = more signal;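 further: fluorescence read at 667 nm with signal to noise per printed feature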
[11] = ATP-based viability of Huh7 replicon cells – cell-based, CellTiter-Glo luminescence, basal, 48 h, cytotoxicity control for HCV replication inhibitor project, primary screen (AID 1143); conditions: higher = more signal, called active from +8 up or from −8 down;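 further: Huh7 hepatoma cells carrying a hepatitis C replication reporter with no stimulus; test concentration not given here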
[12] = Pseudomonas biofilm growth suppression – PAO1 strain, BacTiter-Glo luminescence, LB-PBS, primary screen (AID 1144); conditions: P. aeruginosa PAO1 biofilm, 12 h, higher = more signal
[13] = basal CRE-LacZ reporter activity in PC12 – cell-based, unstimulated, primary screen (AID 1145); conditions: no forskolin, luminescence, 4.5 h, higher = more signal, called active from +8 up or from −8 down
[14] = forskolin-driven CRE-LacZ activity in PC12 – cell-based, CRE-LacZ reporter, forskolin-stimulated, primary screen (AID 1146); conditions: luminescence, 4.5 h, higher = more signal, called active from +8 up or from −8 down;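 further: PC12 cells with 6xCRE LacZ reporter stimulated by forskolin 10 µM; beta-galactosidase reporter signal reflecting CREB driven transcription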
[15] = biological target: Streptavidin (Streptomyces avidinii) (UniProt P22629); test: compounds binding control protein streptavidin – biophysical, small-molecule microarray, 635/667 nm fluorescence, artefact control for SMM compound annotation, primary screen (AID 1147); conditions: higher = more signal;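 further: signal reflects streptavidin binding to arrayed compounds as a control protein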
Streptavidin (Streptomyces avidinii), sequence (P22629 whole entry, looked up): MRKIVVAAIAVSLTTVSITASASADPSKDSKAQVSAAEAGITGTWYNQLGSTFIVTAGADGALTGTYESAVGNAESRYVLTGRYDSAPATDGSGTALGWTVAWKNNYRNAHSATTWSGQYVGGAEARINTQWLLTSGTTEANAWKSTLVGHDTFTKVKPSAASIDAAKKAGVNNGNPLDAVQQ

[16] = probe aInhba binding on compound microarray – biochemical, small-molecule microarray, 635/667 nm fluorescence, primary screen (AID 1148); conditions: higher = more signal;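 further: score merges 667nm spot fluorescence with signal-to-noise for antibody binding to printed compounds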
Torsin-1A (Homo sapiens) [17] = biological target: Torsin-1A (Homo sapiens) (UniProt O14656); test: TOR1A wild-type binding on microarray – cell lysate, small-molecule microarray, lysate, 635/667 nm, primary screen (AID 1149); conditions: COS7 hTOR1A-WT lysate, 635 nm fluorescence, higher = more signal
Torsin-1A (Homo sapiens), sequence (O14656 whole entry, looked up): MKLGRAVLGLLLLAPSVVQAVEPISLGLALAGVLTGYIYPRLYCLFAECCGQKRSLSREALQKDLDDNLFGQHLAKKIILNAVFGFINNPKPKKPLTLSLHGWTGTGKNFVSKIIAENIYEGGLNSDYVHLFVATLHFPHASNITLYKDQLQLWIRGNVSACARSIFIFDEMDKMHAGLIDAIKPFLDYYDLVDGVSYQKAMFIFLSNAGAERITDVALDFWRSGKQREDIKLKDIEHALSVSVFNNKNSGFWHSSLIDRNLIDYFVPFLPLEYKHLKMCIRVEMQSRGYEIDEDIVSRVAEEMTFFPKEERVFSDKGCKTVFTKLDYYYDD

Torsin-1A (Homo sapiens) [18] = biological target: Torsin-1A (Homo sapiens) (UniProt O14656); test: torsin A mutant lysate binding on microarrays – cell lysate, small-molecule microarray, COS7 lysate, 635/667 nm fluorescence, primary screen (AID 1150); conditions: COS7 hTOR1A mutant lysate, 635 nm fluorescence, higher = more signal;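 further: score pools 667 nm emission and signal to noise measuring lysate protein binding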
[19] = tested on: Sonic hedgehog protein (Shh); test: Sonic hedgehog microarray binding compounds – biochemical, small-molecule microarray, 635/667 nm fluorescence, primary screen (AID 1151); conditions: 635 nm fluorescence, higher = more signal;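 further: Shh protein binding to compounds spotted on small-molecule microarray slides; score combines spot fluorescence intensity with signal-to-noise across triplicate slides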

Compound	composite z-score [1]	composite z-score [2]	composite z-score [3]	composite z-score [4]	composite z-score [5]	composite z-score [6]	z-score [7]	composite z-score (Lefty1)	composite z-score [8]	z-score [9]	composite z-score [10]	z-score [11]	z-score [12]	z-score [13]	z-score [14]	composite z-score [15]	composite z-score [16]	composite z-score (Torsin-1A (Homo sapiens) [17])	composite z-score (Torsin-1A (Homo sapiens) [18])	composite z-score [19]
CCN1C(=O)[C@H]2[C@H]3[C@H](O)[C@H](O)CC(=NNC(=O)OCc4ccc(OC)cc4)[C@@H]3CC[C@H]2C1=O	0.0221	-0.562	0.0875	-0.193	-0.735	0.193	-0.0338	-0.524	0.0083	-0.207 (inactive)	-0.0453	0.821 (inactive)	-0.409 (inactive)	-0.291 (inactive)	-0.523 (inactive)	-0.0023	-0.0521	-1.18	-0.703	-1.17
COc1ccc(O[C@@H]2[C@H](O)CO[C@H]2C=Cc2ccccc2)cc1	0.326	-0.437	0.051	0.173	-0.117	0.117	1.66	-0.208	0.0385	-1.69 (inactive)	-0.0668	-0.617 (inactive)	-1.74 (inactive)	0.284 (inactive)	-1.04 (inactive)	-0.06	-0.179	-0.696	-0.668	0.253
COc1ccc(O[C@H]2C=C[C@@H](c3ccccc3)O[C@@H]2COC(=O)CCC(C)=NOC(C)CN2CCCc3nc(C)c(C)cc32)cc1 (stereo not given in full)	0.264	1.11	0.0304	0.381	0.653	0.584	1.89	0.901	-0.028	0.503 (inactive)	0.162	-0.61 (inactive)	-0.34 (inactive)	0.448 (inactive)	-0.507 (inactive)	0.629	-0.12	0.0595	0.486	1.01
C#CCCCON=C1[C@H]2CCn3c(=O)n(-c4ccccc4)c(=O)n3[C@H]2[C@H](O)[C@@H]2O[C@H]12	0.303	0.875	0.093	0.436	0.295	0.27	0.94	0.66	0.107	-1.32 (inactive)	0.0823	-0.146 (inactive)	0.423 (inactive)	-0.112 (inactive)	0.462 (inactive)	-0.126	-0.23	0.494	1.27	0.504
C=CC[C@@H]1C=C[C@H](ON=C2[C@H]3CCn4c(=O)n(-c5ccccc5)c(=O)n4[C@H]3[C@H](O)[C@@H]3O[C@H]23)[C@@H](CO)O1	3.31	-0.542	-0.118	0.626	0.489	0.095	-0.544	0.96	-0.0168	0.845 (inactive)	0.132	1.17 (inactive)	-0.0199 (inactive)	0.164 (inactive)	0.312 (inactive)	0.43	-0.0736	-0.207	0.369	0.23
CCOC(=O)[C@H](CC(C)C)NC(=O)CCC1CC(OC(=O)NCCc2ccc(F)cc2)CC2(CCCC(COC(=O)NCC(c3ccccc3)c3ccccc3)O2)O1 (stereo not given in full)	0.59	0.749	0.097	0.874	0.678	0.533	-0.642	0.875	0.737	0.897 (inactive)	0.228	-0.361 (inactive)	-0.427 (inactive)	-0.438 (inactive)	-0.292 (inactive)	1.22	0.0111	-0.106	0.241	0.721
CON=Cc1ccc(C(=O)N2[C@H](c3ccc(C)cc3)[C@@H](C)CC[C@H]2C(=O)OC)cc1	2.72	0.73	-0.176	0.53	0.419	0.412	-0.0876	0.595	0.112	-1.06 (inactive)	-0.0731	-1.63 (inactive)	-0.183 (inactive)	0.336 (inactive)	-0.158 (inactive)	0.651	0.0398	0.144	0.568	0.441
C[C@H]1CC[C@H]2C(=O)OC(CO)CN2[C@@H]1c1ccc(Br)cc1 (stereo not given in full)	0.58	-0.805	-0.442	0.276	0.124	-0.153	-0.486	-0.0811	0.162	-0.0741 (inactive)	0.0096	0.131 (inactive)	-1.21 (inactive)	-0.527 (inactive)	-1.43 (inactive)	-0.281	-0.253	0.21	0.002	0.661
CO[C@H]1COC(=O)[C@@H](C)COC(=O)[C@H](COCc2ccccc2)NC(=O)CC=C[C@H]1C	-1.43	-1.02	-0.0555	-0.785	1.36	1.21	0.844	1.09	-0.841	-0.949 (inactive)	-0.171	0.27 (inactive)	-1.04 (inactive)	-0.567 (inactive)	-0.985 (inactive)	-0.807	-0.203	0.436	0.491	1.88
COC(=O)CC=C[C@@H](C)[C@@H](C=NO[C@@H]1O[C@H](COC(C)=O)[C@@H](OC(C)=O)[C@H](OC(C)=O)[C@H]1OC(C)=O)NS(=O)(=O)c1ccc(C)cc1	-0.588	-0.231	0.14	-0.083	0.484	0.35	-0.63	0.647	-0.986	1.08 (inactive)	-0.0003	0.0322 (inactive)	-0.202 (inactive)	7.64 (inactive)	1.02 (inactive)	-0.909	0.0086	0.514	0.311	0.629
